Compound activity deposited in PubChem by National Center for Advancing Translational Sciences (NCATS).
RGS4 inhibitor: human RGS4 inhibition | P49798 | Transcreener GDP fluorescence polarization, RGS4-accelerated GTP hydrolysis | Potency, µM (series often up to 114 µM), without a hit: at the highest dose activity change, negative = inhibition, hits mostly inhibitors | hit rate 0.039% among 390,000; further: on the % scale 0 is the no-effect control and ±100 the full control effect; nearly all actives have a fitted effect of over 75% in size
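MLSMR compounds (23 nl, pin-transferred) preincubated 10 min at room temperature with a 500nM (2x) first reagent, then RGS4 at 900nM (2x) plus Transcreener GDP mix added; fluorescence polarization (620/688 nm) read before and after 90 min at 30 °C.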
EPAC2 agonist: agonists of human EPAC2 (RAPGEF4); Q8WZA2; EPAC2 activation, biochemical qHTS; response scale: 100% = 6.5 mM cAMP response; Potency, µM (top dose mostly 154 µM), without a hit: at the highest dose activation, hits mostly activators; hit rate 0.079% among 360,000; AID 720711; further: nearly all actives have a fitted effect of over 50% in size
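Readout is BODIPY fluorescence (480 nm excitation, 540 nm emission), which falls as labeled GDP is exchanged off Rap1B. EPAC2 at 100 nM acted on 250 nM RAP1B-BODIPY-GDP with 50 uM GDP present.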
EPAC2 antagonist: antagonists of human EPAC2 | Q8WZA2 | EPAC2 GEF exchange of Rap1B-BODIPY-GDP, fluorescence | Potency, µM (series often up to 114 µM), for the others: at the highest dose activity, negative = inhibition, hits mostly inhibitors | hit rate 0.18% among 360,000 | AID 720708; further: on the % scale 0 is the no-effect control and ±100 the full control effect; nearly all actives have a fitted effect of over 45% in size
BRCA1 expr act: activators of BRCA1 expression; MCF7-BRCA1-FFLuc reporter, luminescence, 48 h; response scale: scaled: vehicle 0%, 10 µM genistein 100%; Potency, µM (highest dose often 46.1 µM), without a hit: at the highest dose activation, actives largely listed as activators; hit rate 1.1% among 380,000; AID 624202; further: nearly all actives have a fitted effect of over 80% in size
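48 h compound treatment of MCF7-BRCA1-FFLuc cells (phenol-red free MEM, 37 °C), then 15 min with luciferase substrate and luminescence imaging.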
EPAC1 antagonist: antagonists of human EPAC1. O95398. EPAC1 GEF assay, Rap1b-BODIPY-GDP exchange fluorescence. Potency, µM (doses to about 115 µM), inactives show top-dose activity change, negative = inhibition, most hits filed as inhibitors. hit rate 0.14% among 360,000;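 further: plate controls were vehicle for no effect and positive control for full effect; nearly all actives have a fitted effect of over 50% in size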
Target sequence (O95398 whole entry, looked up): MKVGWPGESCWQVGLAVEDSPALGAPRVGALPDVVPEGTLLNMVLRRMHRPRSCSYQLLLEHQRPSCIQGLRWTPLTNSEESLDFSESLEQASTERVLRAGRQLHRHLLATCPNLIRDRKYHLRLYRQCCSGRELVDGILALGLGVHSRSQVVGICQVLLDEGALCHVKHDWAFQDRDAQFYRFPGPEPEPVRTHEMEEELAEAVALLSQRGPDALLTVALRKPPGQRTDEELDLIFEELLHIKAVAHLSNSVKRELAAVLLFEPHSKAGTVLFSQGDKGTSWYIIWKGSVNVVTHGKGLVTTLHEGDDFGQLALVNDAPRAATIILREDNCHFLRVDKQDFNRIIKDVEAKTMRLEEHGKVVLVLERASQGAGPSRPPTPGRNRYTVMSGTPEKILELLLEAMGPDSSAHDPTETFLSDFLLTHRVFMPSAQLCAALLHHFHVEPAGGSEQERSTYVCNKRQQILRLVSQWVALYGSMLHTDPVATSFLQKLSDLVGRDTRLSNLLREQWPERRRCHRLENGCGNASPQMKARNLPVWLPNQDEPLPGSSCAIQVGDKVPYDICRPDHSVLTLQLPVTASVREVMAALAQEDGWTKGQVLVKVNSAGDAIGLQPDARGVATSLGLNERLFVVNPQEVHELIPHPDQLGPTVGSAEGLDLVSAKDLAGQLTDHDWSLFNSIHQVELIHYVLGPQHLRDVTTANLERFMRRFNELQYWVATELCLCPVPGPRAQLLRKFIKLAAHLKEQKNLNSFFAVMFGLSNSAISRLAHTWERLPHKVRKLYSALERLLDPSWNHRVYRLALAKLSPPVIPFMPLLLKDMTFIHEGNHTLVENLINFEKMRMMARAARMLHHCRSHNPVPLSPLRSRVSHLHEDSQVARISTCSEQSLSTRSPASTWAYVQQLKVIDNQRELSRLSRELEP
EPAC1 ag: agonists of human EPAC1; Potency, µM (highest dose often 154 µM), for the others: at the highest dose activation, hits mostly activators; O95398; EPAC1 agonist qHTS, biochemical assay; response scale: 100% = response to 6.5 mM cAMP; AID 720707; hit rate 0.073% among 360,000; further: nearly all actives have a fitted effect of over 60% in size
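Read-out is the fluorescence drop as BODIPY-GDP leaves Rap1B (480 nm excitation, 540 nm emission), recorded every 5 minutes over 30 minutes. Reactions held 100 nM EPAC1, 250 nM Rap1B–BODIPY-GDP and 50 uM GDP, with 6.5 mM cAMP setting full activation.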
* hit, by the source's call; ? = inconclusive; / = not tested or not shown; [ ] = another dose, or the depositor's remark. In the library only some 1.3% were active in any assay of this set; here they are far more common. The call rests on the fitted dose curve; in most records, active means well fitted curve in the direction sought with a large enough effect; inconclusive means small, poorly fitted or top-dose-only effect, or another doubt; inactive means no such curve, though single readings can be large; an effect the other way counts as inactive or inconclusive. Potency means the concentration at half of the fitted maximal effect.

SMILES	RGS4 inhibitor	EPAC2 agonist	EPAC2 antagonist	BRCA1 expr act	EPAC1 antagonist	EPAC1 ag
CC(=O)c1cccc(NC(=O)C(C)OC(=O)CCC2CCCCC2)c1 (configuration not stated)	3%	6%	-12%	12%	-7%	10%
CCOC(=O)c1ccc(-c2ccc3c(c2)CCC3)nc1C	19%	11%	-2%	10µM*	-7%	10%
CCCn1c(NCc2cccc(OC)c2O)nc2ccccc21	7%[11.4 µM]	-10%	?	6.3µM*	-15%	3%
Cc1cc2ccccn2c1C(=O)c1ccccc1Br	-4%	21%	13µM*	-40%	1%	5%
O=C(CSc1nnc(-c2ccco2)n1Cc1ccccc1)c1ccccc1	-40%	8%	-3%	4µM*	-3%	5%
Cc1ccc(NC(=O)CCc2c(C)nn(-c3ccc(N4CCCCC4)nn3)c2C)cc1F	0%	15%	-5%	3.2µM*	?	-3%
COc1ccc(NCc2nc3ccccc3n2C)cc1	-22%	2%	-8%	4µM*	-18%	-1%
S=c1[nH]nc(SCc2ccccc2)c2[nH]cnc12	?	1%	-5%	3.5µM*	-9%	11%
Cn1c(CCNC(=O)c2ccco2)nc2cc(NC(=O)c3ccco3)ccc21	-18%	4%	5%	8.9µM*	8%	6%
CCN(CC)c1ccc(/C=N/NC(=O)CNC(=O)c2ccccn2)cc1	-8%	10%	5%	16%	7%	6%
C/C(=N\NC(=O)c1cc(O)ccc1O)c1cccc(NC(=O)c2cccc(Cl)c2)c1	-21%	8%	6%	72%	?	-1%
CC(=O)c1ccc(NC(=O)c2cccc(S(=O)(=O)N3CCN(C)CC3)c2)cc1	-9%	9%	8%	11µM*	-4%	10%
CCC(=O)Nc1ccc2c(c1)ncn2-c1ccc(C)cc1	15%	5%	-2%	2µM*	-29%	3%
COC(=O)c1sc2ncccc2c1OCc1cccc(Cl)c1	-7%	19%	2%	0%	9%	18%
COc1cccc(/C=C/C(=O)OCC(=O)NCCC2=CCCCC2)c1OC	9%	-1%	5%	6%	4%	-3%
COc1cc(C(=O)NCC2CCCCC2)ccc1OCc1c(C)noc1C	-12%	2%	1%	-9%	-4%	3%
Cc1cc(C)c(NC(=O)c2sc3nc(C)cc(C)c3c2N)c(C)c1	-9%	/	/	-38%	/	/
CC1Cc2cc(-c3csc(N)n3)ccc2O1 (configuration not stated)	-29%	-2%	0%	3.2µM*	-3%	-2%
O=[N+]([O-])c1ccc(N/N=C/c2ccccc2)c(F)c1	-8%	-4%	6%	8.9µM*	0%	1%
Oc1ccc(Nc2ncnc3ccccc23)cc1	12%	3%	6%	17%	-37%	-9%
CCC(C(=O)Nc1ccccc1N1CCCC1)c1ccccc1 (configuration not stated)	-37%	-6%	5%	-27%	-4%	-1%
Clc1ccc(COn2nnc3ccccc32)c(Cl)c1	-3%[11.4 µM]	16%	-3%	5.6µM*	-14%	10%
Cc1ccc(CSc2nnc(-c3ccc4c(c3)OCO4)o2)cc1	19%	3%	12%	?	4%	-4%
O=C(CSc1nnnn1-c1ccccc1)Nc1ncc(Cc2ccccc2Cl)s1	-25%	2%	1%	8%	-13%	12%
O=C(OCC(=O)N1CCc2ccccc2C1)c1c(F)cccc1Cl	-1%	-2%	-27%	6.3µM*	-2%	2%
COc1cc(CCC(C)=O)ccc1OC(=O)c1c(F)cccc1Cl	-32%	7%	-14%	8.9µM*	1%	5%
CCN(Cc1ccncc1)C(=O)c1cc(COc2ccc(OC)cc2Cl)on1	-42%	15%	-12%	99%	-19%	-4%
C=CCN(C(=O)C1CC(=O)N(C2CCCC2)C1)c1nc(-c2ccc(S(C)(=O)=O)cc2)cs1 (configuration not stated)	-16%	-2%	-1%	-42%	0%	14%
